NS1 function inh = inhibitors of influenza NS1 protein function; Potency, µM (highest dose often 46.1 µM), without a hit: at the highest dose activity, positive = more growth; AID 2326; hit rate 0.4% among 270,000; calls by dose curve; further: potency means the concentration at half of the fitted maximal effect; actives are rising curves; nearly all actives have a fitted effect of over 50% in size
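Recovery from NS1-induced slow growth read by OD600 in budding yeast switched to galactose assay medium (pH 6.0, -URA) at 1:100 dilution. Compound 23 nl per well; the matching strain lacking NS1 serves as control.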
CHX counter = counter-screen hit for Shiga toxin inhibitors, cycloheximide. hit rate 12% among 300,000. cell reporter, cycloheximide protein synthesis inhibition counterscreen. max response, %; in the data active means max response mostly above about 13%, no sharp cut-off; inactive means mostly below about 14%; further: read at 38.3 µM for the half of the compounds with a filed dose; 0% is about no effect
Pf growth 96h = P. falciparum growth inhibition at 96 hour, primary screen for plastid delayed-death inhibitors; P. falciparum luciferase reporter growth, 96 h; Potency, µM (titrated, usually from 28.7 µM), for inactives: at the highest dose activity change, negative = inhibition, actives largely listed as inhibitors; hit rate 6.9% among 320,000; AID 504834; further: potency means the concentration at half of the fitted maximal effect; on the % scale 0 is the no-effect control and ±100 the full control effect
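Infected RBCs, 2% Hct / 0.05% parasitemia final; luciferase-reporter P. falciparum; cpd 96 h, 37 C, 5% CO2; luciferase detection reagent; luminescence.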
Shiga toxin inh = inhibitors of Shiga toxin in Vero cells | inhibition, % at 38.7 µM | AID 2315 | Vero cells, Shiga toxin protein synthesis inhibition reporter | hit rate 9.2% among 290,000; in the data active means inhibition mostly above about 28%, no sharp cut-off; inactive means mostly below about 43%; further: 0% is about no effect
Pf growth 48h = inhibits P. falciparum growth in the first generation, 48 h; P. falciparum luciferase growth in erythrocytes, 48 h; Potency, µM (series often up to 28.7 µM), for inactives: top-dose activity change, negative = inhibition, usual class: inhibitors; hit rate 5.9% among 310,000; AID 504832; further: potency means the concentration at half of the fitted maximal effect; on the % scale 0 is the no-effect control and ±100 the full control effect
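Luminescence readout; reporter = integrated firefly luciferase in P. falciparum. RBC culture at 2% hematocrit, 0.1% parasitemia final, 37 C/5% CO2; decreased signal taken as growth inhibition.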
SARS PLP yeast = blocks SARS-CoV papain-like protease in a yeast assay. Potency, µM (top dose mostly 32.9 µM), for inactives: top-dose activity, positive = growth rescue, usual class: activators. hit rate 0.19% among 330,000. S. cerevisiae expressing SARS-CoV PLpro, growth rescue; calls by dose curve; further: potency means the concentration at half of the fitted maximal effect; 0% is about no effect; nearly all actives have a fitted effect of over 55% in size
* = called active by the depositor; [ ] = remark or other dose. The list is not random: actives were taken first. Their share in the collection is about 21%. Unless noted, the call rests on the fitted dose curve; in most records, active means well fitted inhibition curve with a large enough effect; inconclusive means small, poorly fitted or top-dose-only effect, or another doubt; inactive means no such curve, though single readings can be large or run the other way.

What do the screens show for `COc1ccc2cc(C#N)c(SCC(=O)N3CCCC3)nc2c1`?
NS1 function inh: inconclusive; CHX counter: 3; Pf growth 96h: 138%; Shiga toxin inh: 14; Pf growth 48h: -24%; SARS PLP yeast: -3%

Results for O=C(NCCc1ccccc1)c1ccc(-n2cnnn2)cc1 ?
NS1 function inh: -2%; CHX counter: 47*; Pf growth 96h: 7%; Shiga toxin inh: 61*; Pf growth 48h: 105%; SARS PLP yeast: 0%

What do the screens show for `CCOC(=O)Cc1csc(NC(=O)Nc2ccc(OC(F)(F)F)cc2)n1`?
NS1 function inh: 3%; CHX counter: 23*; Pf growth 96h: 9.3µM*; Shiga toxin inh: 45*; Pf growth 48h: 12µM*; SARS PLP yeast: 0%

What do the screens show for `COc1ccc(/C(N)=N/OC(=O)Cc2ccccc2OC)cc1`?
NS1 function inh: -8%; CHX counter: 39*; Pf growth 96h: -29%; Shiga toxin inh: 36*; Pf growth 48h: 8%; SARS PLP yeast: -7%

How did O=C(N/N=C/c1cccs1)c1ccc2c(c1)OCO2 do in these assays?
NS1 function inh: -20%; CHX counter: 25*; Pf growth 96h: -19%; Shiga toxin inh: 34; Pf growth 48h: -2%; SARS PLP yeast: -37%

Results for CCOc1ccc(C(c2nnnn2Cc2ccccc2)N2CCN(C(=O)c3ccco3)CC2)cc1 (configuration not stated) ?
NS1 function inh: -3%

Results for COc1ccc(-c2noc(CN(C)Cc3ccccc3)n2)cc1 ?
NS1 function inh: -14%; CHX counter: 11*; Pf growth 96h: inconclusive; Shiga toxin inh: 18; Pf growth 48h: 21%; SARS PLP yeast: 2%

Results for CCOc1ccc2[nH]c3ncccc3c(=O)c2c1 ?
NS1 function inh: -5%; CHX counter: 17; Pf growth 96h: -24%; Shiga toxin inh: 40*; Pf growth 48h: inconclusive; SARS PLP yeast: -3%

What do the screens show for `CCOc1ccc2nc(C)cc(C(=O)O)c2c1`?
NS1 function inh: 1%; CHX counter: -2; Pf growth 96h: inconclusive; Shiga toxin inh: -12; Pf growth 48h: 12%; SARS PLP yeast: -15%

Results for NC(=O)C1CCN(CCS(=O)(=O)c2ccc(Cl)cc2)CC1 ?
NS1 function inh: -1%; CHX counter: 1; Pf growth 96h: 8%; Shiga toxin inh: -3; Pf growth 48h: 10%; SARS PLP yeast: -2%

How did O=C(COc1ccccc1C(=O)NCC1CCCO1)Nc1ccc(Br)cc1 (configuration not stated) do in these assays?
CHX counter: 18; Pf growth 96h: -6%; Shiga toxin inh: 25; Pf growth 48h: -18%; SARS PLP yeast: 0%

Results for O=C(Nc1ccc(S(=O)(=O)N2CCOCC2)cc1)c1cc(-c2ccccc2O)n[nH]1 ?
NS1 function inh: -1%; CHX counter: -1; Pf growth 96h: inconclusive; Shiga toxin inh: 14; Pf growth 48h: 10µM*; SARS PLP yeast: -1%

Results for CCCC[N+](CC#Cc1ccccc1)(CCCC)CCCS(=O)(=O)[O-] ?
CHX counter: 1; Pf growth 96h: -3%; Shiga toxin inh: 3; Pf growth 48h: 4%; SARS PLP yeast: -1%

What do the screens show for `Cc1ncoc1C(=O)N1CCCC(C(=O)c2ccc(C(F)(F)F)cc2)C1` (configuration not stated)?
NS1 function inh: 5%; CHX counter: 6; Pf growth 96h: -7%; Shiga toxin inh: 9; Pf growth 48h: 0%; SARS PLP yeast: 1%

Results for O=C(COc1ccc2c(-c3ccccc3)cc(=O)oc2c1)Nc1cccnc1 ?
NS1 function inh: 1%; CHX counter: 4; Pf growth 96h: 1%; Shiga toxin inh: -1; Pf growth 48h: inconclusive; SARS PLP yeast: -2%

What do the screens show for `Cc1cc2ccccn2c1C(C[N+](=O)[O-])c1ccc(N(C)C)cc1` (configuration not stated)?
NS1 function inh: inconclusive; CHX counter: 6; Pf growth 96h: inconclusive; Shiga toxin inh: 28; Pf growth 48h: inconclusive; SARS PLP yeast: 0%

Results for O=C(C1=C[C@@H](c2coc3ccccc3c2=O)C[C@@H](OCCCCO)O1)N1CCN(Cc2ccccc2)CC1 ?
NS1 function inh: -10%; CHX counter: -2; Pf growth 96h: inconclusive; Shiga toxin inh: -17; Pf growth 48h: inconclusive; SARS PLP yeast: -1%

Results for COc1cc(NC(=O)c2cccc(Br)c2)nc(OC)n1 ?
NS1 function inh: -8%; CHX counter: 40*; Pf growth 96h: 2.9µM*; Shiga toxin inh: 71*; Pf growth 48h: 187%; SARS PLP yeast: -2%

Results for COC(=O)[C@@]12CCCN1[C@H](c1ccc(-c3ccc(OC)cc3)c(OC)c1)[C@@H]1C(=O)N(C)C(=O)[C@@H]12 ?
Pf growth 96h: 12µM*; Pf growth 48h: 13µM*; SARS PLP yeast: 2%

Results for O=C(CSc1nnc(-c2ccccc2F)o1)NC(=O)Cc1ccccc1 ?
Pf growth 96h: 36%; Pf growth 48h: 21%; SARS PLP yeast: 3%

Results for O=C(Cc1c[nH]c2ccccc12)NCc1ccc2c(c1)OCO2 ?
NS1 function inh: 0%; CHX counter: 19*; Pf growth 96h: 31%; Shiga toxin inh: 16; Pf growth 48h: 15%; SARS PLP yeast: 2%

What do the screens show for `Cc1ccc(-c2ccc(CCC(=O)O)o2)cc1`?
NS1 function inh: -204%; CHX counter: 38*; Pf growth 96h: 97%; Shiga toxin inh: 45*; Pf growth 48h: -3%; SARS PLP yeast: -20%

Results for COc1ccccc1OCC(=O)Nc1cccc(-c2nnc(-c3ccco3)o2)c1 ?
CHX counter: 36*; Pf growth 96h: 32%[5.75 µM]; Shiga toxin inh: 82*; Pf growth 48h: inconclusive; SARS PLP yeast: 1%

What do the screens show for `CCC(C)C(NC(C)=O)C(=O)NC(=O)NC(c1ccccc1)c1ccccc1` (configuration not stated)?
NS1 function inh: -1%; CHX counter: -5; Shiga toxin inh: -15; Pf growth 48h: 7%; SARS PLP yeast: 5%

Results for COC(=O)C1=C(C)N=C2SC(C#N)=C(N)N2C1c1cc(OC)c(OC)c(OC)c1 (configuration not stated) ?
NS1 function inh: 4%; CHX counter: -3; Pf growth 96h: inconclusive; Shiga toxin inh: -4; Pf growth 48h: inconclusive; SARS PLP yeast: 6%

Results for CC1Cc2ccccc2N1CC(=O)NC(c1ccccc1)c1ccccc1 (configuration not stated) ?
NS1 function inh: 5%; CHX counter: -1; Pf growth 96h: 6.6µM*; Shiga toxin inh: -11; Pf growth 48h: 10µM*; SARS PLP yeast: 0%

How did O=C(NN=C1CCCC1)c1[nH]c2ccc(Cl)cc2c1-c1ccccc1 do in these assays?
NS1 function inh: 22%; CHX counter: -5; Pf growth 96h: 13µM*; Shiga toxin inh: 0; Pf growth 48h: inconclusive; SARS PLP yeast: 1%

What do the screens show for `CCOC(=O)[C@@H]1[C@H]2COc3cc(OC)ccc3[C@H]2N2C(=O)N(c3cccc(F)c3)C(=O)[C@@]12C`?
SARS PLP yeast: 4%

Source: PubChem BioAssay (National Center for Advancing Translational Sciences (NCATS))
